Source: PubChem
ALOX15 inhib – inhibitors of human 15-lipoxygenase (ALOX15) | P16050 | purified 15hLO-1, xylenol orange hydroperoxide absorbance | Potency, µM (doses to about 57.1 µM), for the others: at the top dose activity change, negative = inhibition, usual class: inhibitors | hit rate 1.4% among 74,000; also: potency is read from the fitted curve at half-maximal effect; % is scaled to controls: 0 for no effect and ±100 for the full control effect; nearly all actives have a fitted effect of over 55% in size
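Inhibition is scored from a chromogenic endpoint. After 15 min enzyme-compound contact, arachidonic acid (50 uM final) reacts 6 min with 40 nM 15hLO-1 at room temperature, then Fe-XO reagent is added for 30 min and absorbance ratio recorded.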
DNA Pol III inh – blocks replication by bacterial DNA polymerase III holoenzyme. AID 603. hit rate 0.25% among 71,000. reconstituted DNA polymerase III holoenzyme replication, biochemical. Potency, µM (top dose mostly 57.1 µM), inactives show at the highest dose activity change, negative = inhibition; also: potency is read from the fitted curve at half-maximal effect; % is scaled to controls: 0 for no effect and ±100 for the full control effect
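Reconstituted *E. coli* holoenzyme (0.35 nM Pol III, 1 nM beta, 154 nM SSB, 2 nM primase) was preincubated with compound for 15 min at RT. Synthesis on 1.4 nM ssM13Gori ran 35 min, then was stopped with PicoGreen/EDTA and read as dsDNA fluorescence.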
Hsp90 Hop PPI – changes Hsp90-Hop TPR2A binding signal, up or down. hit rate 0.44% among 71,000. Potency, µM (doses to about 57 µM), for inactives: at the top dose activity change, negative = inhibition. AID 595. AlphaScreen TPR2A-His6 binding biotin-Hsp90 C-terminal peptide; active = well fitted curve in either direction with a large enough effect; inconclusive = small, poorly fitted or top-dose-only effect, or another doubt; also: potency is read from the fitted curve at half-maximal effect; % is scaled to controls: 0 for no effect and ±100 for the full control effect
YjeE inh – YjeE (TsaE) inhibition, E. coli; P0AF67; purified YjeE enzyme, qHTS inhibition assay; Potency, µM; hit rate 0.05% among 71,000
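Fluorescence polarization of a BODIPY Texas Red–ADP probe (2 uM) bound to purified YjeE (10 uM) was read after 15 min room-temperature incubation with compounds. Loss of polarization marks inhibitors; ADP serves as titrated control.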
Tau fil binding – tau filament binding. P10636. hit rate 2% among 71,000. recombinant tau filaments, thioflavin S fluorescence, 15 h; filaments grown with octadecylsulfate alongside compound. Potency, µM (doses to about 57.1 µM), inactives show at the highest dose activity change, negative = inhibition;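 also: potency is read from the fitted curve at half-maximal effect; % is scaled to controls: 0 for no effect and ±100 for the full control effect; actives lower thioflavin S fluorescence by blocking filaments or displacing dye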
Target sequence (P10636 whole entry, looked up): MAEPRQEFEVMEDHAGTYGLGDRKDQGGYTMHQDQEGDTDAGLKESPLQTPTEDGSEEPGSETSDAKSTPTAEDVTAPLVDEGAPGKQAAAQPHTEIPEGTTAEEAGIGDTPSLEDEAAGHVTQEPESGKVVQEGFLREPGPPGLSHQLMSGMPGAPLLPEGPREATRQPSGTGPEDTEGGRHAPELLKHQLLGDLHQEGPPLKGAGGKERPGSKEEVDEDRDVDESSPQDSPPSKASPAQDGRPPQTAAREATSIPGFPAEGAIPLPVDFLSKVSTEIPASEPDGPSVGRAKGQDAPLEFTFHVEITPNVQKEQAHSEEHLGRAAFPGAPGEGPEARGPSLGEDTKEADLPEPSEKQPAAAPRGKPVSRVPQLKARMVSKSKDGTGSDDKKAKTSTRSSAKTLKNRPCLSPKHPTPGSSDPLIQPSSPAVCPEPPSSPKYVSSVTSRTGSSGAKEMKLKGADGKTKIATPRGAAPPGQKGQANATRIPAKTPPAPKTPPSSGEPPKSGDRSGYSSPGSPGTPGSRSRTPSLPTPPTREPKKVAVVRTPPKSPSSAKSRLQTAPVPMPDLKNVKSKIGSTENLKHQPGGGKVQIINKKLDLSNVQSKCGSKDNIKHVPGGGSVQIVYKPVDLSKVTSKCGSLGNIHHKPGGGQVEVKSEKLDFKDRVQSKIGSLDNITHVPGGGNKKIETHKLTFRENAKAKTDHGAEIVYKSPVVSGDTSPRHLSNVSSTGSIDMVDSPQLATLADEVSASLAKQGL
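His-tagged recombinant human tau (exons 2, 3, 10; 1 uM final) fibrillized with 30 uM sodium octadecylsulfate, 15 h at 37 C, in pH 7.4 HEPES buffer with 10 uM thioflavine S and 5 mM DTT. Reduced ThS fluorescence (450/510 nm) marks activity.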
Starred values were filed as active, the others as inactive; i = inactive; ? = inconclusive; / = no result shown; ! = not active in a repeat; [ ] = another dose, or the depositor's remark. Compounds with a hit are over-represented: about 3.3% of the library has one in this group of screens. Unless noted, calls follow the shape of the dose curve; as a rule, active = well fitted curve in the direction sought with a large enough effect; inconclusive = small, poorly fitted or top-dose-only effect, or another doubt; inactive = no such curve, though single readings can be large; an effect the other way counts as inactive or inconclusive.

SMILES | ALOX15 inhib | DNA Pol III inh | Hsp90 Hop PPI | YjeE inh | Tau fil binding
Cn1ccnc1C[C@@](C)(O)c1ccccc1 | 2%[11.4 µM] | -1%[11.4 µM] | -1%[11 µM] | i | 8%[11.4 µM]
CN(C)S(=O)(=O)c1ccc(NC(=O)c2ccccn2)cc1 | 4% | 0% | -2% | i | 1%
CCCCCCNC(=O)C(C#N)c1nc2ccccc2nc1N1CCOCC1 (stereo not drawn) | -1% | -1% | -5% | i | 4µM*
CC(C)[C@@H](CC(=O)N[C@@H]1CCNC[C@H]1C(=O)N[C@H](CC(=O)N[C@@H](CCC(=O)O)CC(=O)O)Cc1c[nH]c2ccccc12)NC(=O)C[C@H](CO)NC(=O)[C@@H]1CNCC[C@H]1N | / | 0% | 32µM* | i | ?
COc1ccc(OC)c(N2C(=O)[C@@H]3C(c4ccccc4Cl)=NO[C@@H]3C2=O)c1 | -24% | 32µM* | -12% | i | ?
CCCCCCSC1=C(C#N)C(c2ccc(O)cc2)CC(=O)N1 (stereo not drawn) | 20µM* | 2% | -6% | i | 44%
COc1ccc(/C=C/C(=O)c2cc(O)ccc2O)cc1 | 20µM* | / | / | / | /
CCOc1ccccc1N1CCN(Cc2cccc(OC)c2OC)CC1 | -18% | / | / | / | /
COc1cc(C2Nc3cccc4cccc(c34)N2)cc(OC)c1O | 99% | 0% | -10% | i | 4µM*
Nc1ccc(C2CCCc3nonc32)c2nonc12 (stereo not drawn) | 7.9µM* | 1% | ? | i | 25µM*
CCCCCCC(=O)Cc1cc(OC)c(OC)cc1/C=C(/C(C)=O)C(=O)OC | 3%[11.4 µM] | / | / | / | /
COc1ccc(C=Nc2c(O)ccc3ccccc23)cc1OC | -9%[11.4 µM] | -8%[11.4 µM] | -8%[11 µM] | i | 4µM*
CN1/C(=N\O)c2cccc3cccc1c23 | -13% | -5% | 12% | i | 333%
COc1ccc(S(=O)(=O)Nc2ccc3c(c2)OCO3)cc1OC | -3% | -1% | -13% | i | 25µM*
O=[N+]([O-])c1ccc(S(=O)(=O)Cc2ccccc2)c2nonc12 | ? | -2%[11.4 µM] | -15%[11 µM] | i | -24%[11.4 µM]
Nc1ccc(O)c(C(=O)O)c1 | ? | 16µM*! | -6% | i | -12%
Nn1c(-c2ccccn2)nnc1-c1ccccn1 | 16% | 0% | ? | i | -19%
CCN1C(=O)c2cccc3c(S(=O)(=O)Nc4ccccc4OC)ccc1c23 | -19% | -3% | 2% | i | 20µM*
CCN(CC)S(=O)(=O)c1cccc(-c2nnc(C(=O)c3ccc(C(F)(F)F)cc3)o2)c1 | -8% | -3% | -10% | i | 16µM*
CN(C)CCN1C(=O)CC[C@]2(C)C1=CC[C@@H]1[C@@H]2CC[C@]2(C)[C@H]1CC[C@]2(C)O | 11%[11.4 µM] | -7%[11.4 µM] | -2%[11 µM] | i | 19%[11.4 µM]
CCOC(=O)c1cc2occc2n1CCCN1C(=O)c2ccccc2C1=O | -19% | 5% | ? | i | 16µM*
Cc1cnc(CNc2nc(-c3ccoc3)nc3ccccc23)cn1 | 8% | -9% | -11% | i | 0%
Cc1nc2sc(C(=O)O)c(N)c2c2c1COC(C)(C)C2 | -28% | -2% | 0% | i | 5%
COc1ccc(S(=O)(=O)N2c3ccc(Cl)cc3[C@](O)(c3ccccc3Cl)[C@@H]2C(=O)N2CCC[C@H]2C(N)=O)cc1OC | 16µM* | / | / | / | /
Cc1c2ccccc2c(C)c2c1ccc1ccccc12 | -12% | 5% | 32µM* | i | 5%
SMILES | ALOX15 inhib | DNA Pol III inh | Hsp90 Hop PPI | YjeE inh | Tau fil binding
CCCCOC(=O)C(C#N)c1nc2ccccc2nc1N1CCOCC1 (stereo not drawn) | -22% | -5% | ? | i | 4µM*
O=C(/C=C/c1ccccc1)c1ccc(O)cc1O | 20µM* | / | / | / | /
C[C@@H](C(=O)O)c1ccc(C[C@@H]2CCCC2=O)cc1 | 6% | -1% | -5% | i | 2%
Nc1ncn([C@@H]2O[C@@H](CO)[C@@H](O)[C@H]2O)c(=O)n1 | / | -1% | -3% | i | -9%
O=[N+]([O-])c1cc(Cl)cc2c1nc(NCCO)c1ccccc12 | -15%[11.4 µM] | 7%[11.4 µM] | -9%[11 µM] | i | 4µM*
NC(=S)N/N=C\c1c[nH]c2ccccc12 | 3%[11.4 µM] | 0%[11.4 µM] | -3%[11 µM] | i | 2%[11.4 µM]
O=C(Cc1ccccc1)Nc1cccc(N2CCCC2)c1 | -5% | 7% | -18% | i | 25µM*
COc1cccc(C(=O)NC2CC3CCCC(C2)N3CC(=O)Nc2ccc(N(C)C)cc2)c1 (stereo not drawn) | -9% | -3% | ? | i | 13µM*
O=C(Nc1cccc(C(=O)Nc2ccc(S(=O)(=O)O)c3cc(S(=O)(=O)O)cc(S(=O)(=O)O)c23)c1)Nc1cccc(C(=O)Nc2ccc(S(=O)(=O)O)c3cc(S(=O)(=O)O)cc(S(=O)(=O)O)c23)c1 | -26%[25.6 µM] | 13µM* | ? | i | 9%
COc1ccc2[nH]cc(CCNc3nc(-c4ccc(N(C)C)cc4)nc4ccccc34)c2c1 | ? | -2% | ? | i | 459%
C[C@@](N)(/C=C\c1ccccc1)C(=O)O | 8%[11.4 µM] | -6%[11.4 µM] | 3%[11 µM] | i | 2%[11.4 µM]
COc1ccccc1CNC(=O)CCCN1C(=O)COc2ccc(C)cc21 | 2% | -4% | 1% | i | 8%
O=C(Nc1ccc(Cl)cc1C(=O)NCc1cccnc1)c1ccco1 | 3% | 1% | 3% | i | -13%
CN1[C@@H]2CC(OC(=O)[C@@H](CO)c3ccccc3)C[C@@H]1[C@H]1O[C@H]12 (stereo partly drawn) | 7%[11.4 µM] | -11%[11.4 µM] | 4%[11 µM] | i | 1%[11.4 µM]
N=c1c(C(=O)NCc2ccccc2)cc2c(=O)n3ccccc3nc2n1CCCN1CCOCC1 | ? | -15% | -8% | i | ?
CCN(CC)COC(=S)S | -11%[11.4 µM] | 8%[11.4 µM] | 0%[11 µM] | i | -4%[11.4 µM]
NCc1nnn(Cc2ccccc2)c1N | 3%[11.4 µM] | -7%[11.4 µM] | 5%[11 µM] | i | -9%[11.4 µM]
CCCCc1ccc(C2C(C#N)=C(N)SC(N)=C2C#N)s1 | 0.79µM* | -4%[11.4 µM] | -11%[11 µM] | i | 0.32µM*
CCNc1ncc2nc(C)c(=O)n(C3CC3)c2n1 | 0% | -1% | -3% | i | 1%
COc1ccc(C2C3=C(CC(C)(C)CC3=O)Oc3ncn(Cc4ccco4)c(=N)c32)cc1 (stereo not drawn) | -7% | -12% | -24% | i | 16µM*
NC(N)=NCCC[C@H](NC(=O)CC1(CC(=O)N2CCN(C3c4ccccc4NC(=O)c4ccccc43)CC2)CCCC1)C(=O)NCCn1c(=O)n(-c2ccccc2)n(-c2ccccc2)c1=O (stereo partly drawn) | 20µM* | / | / | / | /
O=C1C2C3CCCC3=C3CCCC3C2C(=O)N1c1ccccc1 (stereo not drawn) | 20µM* | -2% | 3% | i | 1%
CCC(=O)n1nc(-c2ccco2)nc1SCc1ccccc1 | -8% | -8% | -1% | i | -3%
Cc1cc2c(c(=O)o1)[C@@H](O)[C@H]1O[C@@H]1C2=O | -7%[11.4 µM] | / | / | / | /
O=C(c1cccn2c(=O)c3cc(Br)ccc3nc12)N1CCN(c2ccccn2)CC1 | -12% | 2% | 3% | i | 12%
CCOC(=O)c1oc2ccccc2c1CSc1nnnn1-c1ccc(C)cc1 | 1µM* | 4% | ? | i | -2%
CCn1c(=O)cc(OCC(=O)Nc2ccccc2N2CCN(C)CC2)c2ccccc21 | 1% | -9% | -1% | i | 37%
